High-throughput results (PubChem BioAssay)
FBA Mtb inh – Mtb FBA enzyme inhibitors, primary screen, biochemical, fluorescence, strain H37Rv. inhibition, % at 1 µM. hit rate 2.3% among 360,000. Fructose-bisphosphate aldolase (Mycobacterium tuberculosis (strain ATCC 25618 / H37Rv)), …. purified M. tuberculosis FBA, fluorescence read-out. AID 588726, 2011;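 also: 0% = vehicle and 100% = reference inhibitor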
Target sequence (P9WQA3 whole entry, looked up): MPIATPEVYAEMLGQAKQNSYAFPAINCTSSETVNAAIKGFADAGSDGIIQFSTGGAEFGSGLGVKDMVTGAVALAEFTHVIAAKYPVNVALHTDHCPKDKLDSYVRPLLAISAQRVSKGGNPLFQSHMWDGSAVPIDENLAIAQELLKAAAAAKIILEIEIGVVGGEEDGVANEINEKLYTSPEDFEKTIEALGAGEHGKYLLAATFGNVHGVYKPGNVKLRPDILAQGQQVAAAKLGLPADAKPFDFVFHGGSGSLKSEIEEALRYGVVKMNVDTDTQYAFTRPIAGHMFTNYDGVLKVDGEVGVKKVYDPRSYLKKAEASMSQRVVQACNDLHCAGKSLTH
Mtb BioA inh – M. tuberculosis BioA enzyme inhibitors, primary screen, biochemical, plate reader, single point, HTS. hit rate 0.096% among 360,000. AID 602481, 2012. purified M. tuberculosis BioA enzyme. inhibition, % at 9.99 µM. 7,8-diaminopelargonic acid synthase BioA (Mycobacterium tuberculosis); in the data active = inhibition above about 40%
3CLpro inhibitor – SARS-CoV 3CLpro protease inhibitors, primary screen, biochemical, quenched FRET. Replicase polyprotein 1ab (Severe acute respiratory syndrome coronavirus), P0C6X7. recombinant SARS-CoV 3CLpro, quenched FRET peptide cleavage. inhibition, % at 6 µM. hit rate 0.14% among 290,000. AID 1706, 2009; in the data active = inhibition above about 12%
FadD28 binding – inhibitors of FadD28 bisubstrate probe binding, primary screen, biochemical, fluorescence polarization, single point; hit rate 0.22% among 360,000; inhibition, % at 12.5 µM; AID 588549, 2011; Mycobacterium tuberculosis FadD28 fatty-acid-AMP ligase; in the data active = inhibition above about 8.5%, passing the limit was not always enough
GDH-TPI counter-1 – GDH-TPI coupling enzyme inhibitors, primary screen, artefact control for M. tuberculosis FBA inhibitor project, biochemical, absorbance, full deck; hit rate 1.2% among 360,000; AID 588335, 2011; inhibition, % at 4.8 µM; GDH-TPI coupled enzyme counterscreen, NADH absorbance; in the data active = inhibition above about 30%;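 also: 0% = DMSO wells and 100% = wells lacking the enzyme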
Mtb FBA inh conf – M. tuberculosis aldolase blockers, biochemical, fluorescence, strain H37Rv, confirmation; shares compounds with FBA Mtb inh; purified M. tuberculosis FBA, fluorescence read-out; inhibition, % at 1 µM; hit rate 78% among 5,600;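 also: 0% = vehicle wells and 100% = reference inhibitor wells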
GDH-TPI counter-2 – GDH-TPI coupling enzyme inhibitors, artefact control for M. tuberculosis FBA inhibitor project, biochemical, fluorescence, high throughput. shares compounds with FBA Mtb inh. GDH-TPI coupled enzyme counterscreen. inhibition, % at 1 µM. hit rate 81% among 5,600. AID 652141, 2013; in the data active = inhibition above about 10%
Active calls of the source: *; · = not tested or not shown; + = active, no number. This is a sample that favours compounds with a hit; in the whole collection about 3.1% have one here. Rule as the data show it, unless noted: active = inhibition above about 27%; inactive = the rest.

SMILES	FBA Mtb inh	Mtb BioA inh	3CLpro inhibitor	FadD28 binding	GDH-TPI counter-1	Mtb FBA inh conf	GDH-TPI counter-2
c1ccc2[nH]c(-c3ccnc4ccccc34)nc2c1	45.2*	1.8	-3.4	-4.0	25.1	119.0*	86.8*
CN(CC(=O)NCc1ccccc1)CC(=O)Nc1ccc(Cl)c(C(F)(F)F)c1	34.3*	2.4	·	-5.4	6.6	92.5*	73.2*
CCC(=O)Nc1cccc(C2=NN(c3ccccc3)C(c3ccc(OC)cc3)C2)c1 (configuration not stated)	77.1*	-3.7	-1.7	-1.6	13.8	104.0*	69.0*
Cc1ccc(CSC2=Nc3ccccc3C3=NC(=O)CN23)cc1	6.2	·	1.3	-1.8	6.4	·	·
Cc1ccc(-c2nnc(-c3ccc4c(c3)OCO4)o2)cc1	27.0*	-0.4	1.6	-2.9	11.2	74.8*	55.0*
Oc1ccc(-c2nc3ccccc3s2)c(O)c1	37.0*	·	1.6	-2.0	25.2	106.1*	84.3*
CN1CCN(C(=O)/C(=C/c2cn(C)c3ccccc23)NC(=O)c2ccccc2)CC1	-11.1	0.2	1.5	-3.2	24.8	·	·
N#Cc1ccc(-c2nc3ccc(Cl)cn3c2Cc2cccc(F)c2)cc1	42.6*	1.8	·	-2.4	·	+	191.2*
O=C(C[C@H]1CC[C@@H]2[C@H](COC[C@@H](O)CN2C(=O)c2cnccn2)O1)NCc1ccc(Oc2ccccc2)cc1	·	-1.1	·	·	·	·	·
COc1cccc(-c2nc(C(=O)NCCCN3CCOCC3)cc3c2[nH]c2ccccc23)c1	38.4*	-0.7	4.1	-9.9	14.7	-1.0	-7.5
Cc1c(Br)c(C(=O)NCc2cc3cc(Cl)ccc3[nH]2)nn1C	66.3*	·	4.9	-19.1	10.7	85.4*	83.7*
O=C(N[C@H]1CC[C@H](CCNS(=O)(=O)c2cccc(Cl)c2)O[C@H]1CO)c1ccncc1	·	2.7	·	·	·	·	·
COCC(=O)Nc1ccc2c(c1)[C@H]1C[C@H](CC(=O)O)O[C@H](CO)[C@H]1O2	·	-1.4	·	·	·	·	·
COc1ccc(CCNC(=O)c2ccc3c(c2)N(Cc2ccccc2)CCS3)cc1OC	64.2*	·	0.1	-2.6	10.0	100.2*	82.9*
CCOC(=O)c1ccc(NC(=O)CC2S/C(=N/N=C3/NC(=O)CS3)NC2=O)cc1 (configuration not stated)	0.2	·	-1.2	1.1	7.1	·	·
CCOc1ccc(-c2nnc(-c3cccs3)o2)cc1	74.5*	0.3	2.8	-0.1	8.1	54.5*	46.4*
COc1ccc(-c2cc(C(=O)NC3CCCC3)c3ccccc3n2)cc1	40.5*	-1.6	-0.2	-0.3	21.0	72.0*	55.1*
CCCNC(=O)Nc1ccc2c(c1)C(=O)N(C)C[C@H](OC)[C@H](C)CN(Cc1ccncc1)[C@@H](C)CO2	·	-0.3	·	·	·	·	·
CCOC(=O)C1CCc2c(ccc3ccccc23)N1CCC#N (configuration not stated)	56.3*	0.4	·	0.0	-0.9	1.9	-3.6
CCOc1ccc(Nc2oc(-c3cccs3)nc2C#N)cc1	12.9	-1.4	-3.0	-1.4	17.6	·	·
O=S(=O)(O)c1cc(O)c2ccc(Nc3ccccc3)cc2c1	35.0*	0.7	·	24.1*	7.7	3.9	-1.0
NS(=O)(=O)c1cccc(NC(=O)COC(=O)COc2ccc3ccccc3c2)c1	-2.8	·	4.0	-14.4	-1.9	·	·
Cc1ccc(Cn2cccc(-c3nc4ccccc4s3)c2=O)cc1	54.5*	·	-4.1	0.4	18.3	114.6*	107.0*
COc1ccc(S(=O)(=O)N2CCCCC2)cc1NC(=O)CNc1ccccc1N1CCCC1=O	0.7	-1.1	·	0.0	2.2	·	·
C[C@@H]1CN([C@@H](C)CO)C(=O)Cc2cc(NC(=O)c3ccncc3)ccc2O[C@@H]1CN(C)C(=O)Nc1cccc2ccccc12	·	-0.2	·	·	·	·	·
C[C@@H]1CN([C@@H](C)CO)C(=O)c2cc(C3=CCCC3)cnc2O[C@@H]1CN(C)C(=O)C1CCOCC1	·	-11.5	·	·	·	·	·
